Where a name gives a salt, the structure may show the parent alone.
System: LOC_OS03G04050-cb001
Assay: thermal shift delta Tm vs DMSO control; higher = stronger stabilization (binding)
Conditions: 12.5 µM; protein concentration 2 µM
How it was run: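 Rice kinase domain constructs, made in E. coli and purified, were placed in 96-well plates at 2 μM in 19.5 μl of 100 mM potassium phosphate pH 7.5, 150 mM NaCl, 10% glycerol and 5 × SYPRO Orange, with compound in DMSO. A temperature ramp from 25°C to 95°C at 0.05°C/s was used for differential scanning fluorimetry. The melting temperature shift is a triplicate mean compared with DMSO-only protein, derived from Boltzmann fits.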
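Also: purified Escherichia coli-expressed rice kinase domain construct.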

Going from `CC(C)(C)c1cnc(CSc2cnc(NC(=O)C3CCNCC3)s2)o1` to `CN(C)C/C=C/C(=O)Nc1cc2c(Nc3ccc(F)c(Cl)c3)ncnc2cc1O[C@H]1CCOC1` [Afatinib (BIBW2992) Dimaleate], the “thermal shift delta Tm” value falls from 0.58 °C to 0.35 °C.

Compared with `O=C1c2c(O)cc(O)cc2OC(c2ccc(O)c(O)c2)C1O` (stereo not drawn) [Taxifolin (Dihydroquercetin)], `COc1cc(Nc2ncc(F)c(Nc3ccc4c(n3)N(COP(=O)(O)O)C(=O)C(C)(C)O4)n2)cc(OC)c1OC` [Fostamatinib (R788)] is higher in “thermal shift delta Tm” value: 0.4 °C for the first, 0.44 °C for the second.

Compared with `CCN(CC)CCNC(=O)c1c(C)[nH]c(/C=C2\C(=O)Nc3ccc(F)cc32)c1C` [Sunitinib Malate], `CC(=O)Nc1nc(C)c(-c2ccc(Cl)c(S(=O)(=O)NCCO)c2)s1` is higher in “thermal shift delta Tm” value: 0.23 °C for the first, 0.56 °C for the second.

Going from `CC(C)(C)c1nc(-c2ccc(NC(=O)Nc3cccc(C(F)(F)F)c3)c3ccccc23)c2c(N)nccn12` [kira6] to `CCc1nc(-c2cccc(C)c2)c(-c2ccnc(NC(=O)c3ccccc3)c2)s1`, the “thermal shift delta Tm” value rises from 0.01 °C to 0.27 °C.

Compared with `CNC(=O)c1cc(Oc2ccc(NC(=O)Nc3ccc(Cl)c(C(F)(F)F)c3)cc2)ccn1` [Sorafenib Tosylate], `C=CC(=O)Nc1cccc(Nc2nc(Nc3ccc(OCCOC)cc3)ncc2F)c1` is higher in “thermal shift delta Tm” value: 0.83 °C for the first, 1.14 °C for the second.

Going from `C[C@@]1(C(=O)Nc2ccc(F)nc2)CCCN1c1nc(Nc2cc(C3CC3)n[nH]2)c2cccn2n1` to `CC(C)c1c2cc(-c3ccnc(NC4CCC(NC5CCOCC5)CC4)n3)ccc2nn1C` (stereo not drawn), the “thermal shift delta Tm” value rises from 0.25 °C to 0.41 °C.

`COc1ccc(Cl)cc1NC(=O)Nc1cc(C)nc2ccccc12` was tested, and the “thermal shift delta Tm” value was 0.38 °C.

From the supplement of paper PMC9694430
